# Laboratory results reported in PubChem BioAssay.
# Several values for one entry are separate records, joined by “and”; a condition that tells them apart may be missing. Equal values may be shown once. Results filed as inconclusive are left out. Activity calls are given as the source filed them. Cut-off read from the data, not from the text of the source, unless noted: active = inhibition above about 80%; inactive = the rest.
# Legend:
# [1] = target: ATP-dependent translocase ABCB1 (Homo sapiens) (UniProt P08183); assay: P-glycoprotein substrate transport blockade – cell-based (AID 377; in the data active = fluorescence slope change above about 50%); details: MDR1-expressing cells, fluorescent substrate accumulation slope; stronger effect = higher value; concentration not given here
# [2] = target: Mitogen-activated protein kinase 7 (Homo sapiens) (UniProt Q13164); assay: Gal4-ERK5 driven luciferase induction – cell-based, HTS, primary screen (AID 1508626;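 active = luciferase signal above three times the same-plate solvent-only control wells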;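 note: luciferase driven by Gal4-ERK5 fusion binding five Gal4 sites before minimal TATA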); details: HeLa Gal4-ERK5 transactivation, 18 h, at 5 µM, stronger effect = higher value
# [3] = galactose survival enhancers in mitochondrial complex I cybrids – cell-based, galactose medium, ATP luminescence, primary screen (AID 1645843;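 active = z-score of at least 1.8 in each of two replicates, scored against plate mean and spread of sample wells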;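 note: positive z means more ATP and so rescue of galactose-driven cybrid death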); details: complex I mutant cybrid cells, 72 h, stronger effect = higher value
# [4] = viability loss in pontine glioma line – cell-based, JHH-DIPG-1, MIPE4.0, CellTiter-Glo, qHTS, dose response (AID 1347062; cut-off not given, nearly all actives have AC50 up to about 27 µM;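 for AC50: cells exposed to compound for two days before readout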); details: JHH-DIPG-1 viability, CellTiter-Glo ATP luminescence
# [5] = viability loss in pontine glioma line – cell-based, SU-DIPG-XIII, MIPE5.0, CellTiter-Glo, qHTS, dose response (AID 1347064; cut-off not given, nearly all actives have AC50 up to about 23 µM;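 for AC50: cells exposed to compound for 48 hours before the viability read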); details: CellTiter-Glo ATP luminescence
# [6] = viability loss in pontine glioma line – cell-based, SU-DIPG-XXV, MIPE5.0, CellTiter-Glo, qHTS, dose response (AID 1347065; cut-off not given, nearly all actives have AC50 up to about 26 µM;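 note: cells exposed to compound for 48 hours before ATP readout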); details: CellTiter-Glo ATP luminescence
# [7] = growth inhibition of DIPG cells – cell-based, MIPE4.0 library, CellTiter-Glo luminescence, qHTS (AID 1347066; cut-off not given, nearly all actives have AC50 up to about 30 µM;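 note: cells exposed to compound for 48 hours before readout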); details: SU-DIPG-VI viability, CellTiter-Glo ATP luminescence
# [8] = JHH-DIPG-1 glioma cell viability, MIPE5.0 library, CellTiter-Glo luminescence, qHTS (AID 1347067; cut-off not given, nearly all actives have AC50 up to about 26 µM;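 note: cells exposed to compound for 48 hours before readout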); details: JHH-DIPG-1 glioma viability, CellTiter-Glo ATP luminescence
# [9] = growth inhibition of DIPG cells – cell-based, MIPE5.0 library, qHTS (AID 1347068; cut-off not given, nearly all actives have IC50 up to about 30 µM); details: SU-DIPG-XXV viability
# [10] = viability loss in pontine glioma line – cell-based, SU-DIPG-IV, MIPE4.0, CellTiter-Glo, qHTS, dose response (AID 1347063; cut-off not given, nearly all actives have AC50 up to about 30 µM;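 note: compound exposure lasted 48 hours before the viability readout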); details: CellTiter-Glo ATP luminescence
# [11] = growth inhibition, single agents and combos, LFS_MB_1R, cell-based, cisplatin or BGB combos, synergistic combos for chromothripsis tumors (AID 1671452); details: LFS_MB_1R medulloblastoma cells, stronger effect = higher value;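 note: cells exposed for 96 hours before readout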
# [12] = growth inhibition, single agents and combos, CRL2098, cell-based, BGB or cisplatin IC20 combos, synergistic combos for chromothripsis tumors (AID 1671454); details: CRL2098 osteosarcoma cells, drug combinations, stronger effect = higher value;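 note: cells exposed for 96 h before readout; 0% = vehicle DMSO and 100% = killing by high DMSO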
# [13] = growth inhibition, single agents and combos, HD-MB03, cell-based, BGB or cisplatin IC20 combos, synergistic combos for chromothripsis tumors (AID 1671455; in the data active = inhibition above about 83%;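 note: 0% = vehicle DMSO and 100% = high DMSO as cytotoxic control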); details: HD-MB03 medulloblastoma cells, stronger effect = higher value
# [14] = growth inhibition, single agents and combos, UWB1.289, cell-based, BGB or cisplatin combos, synergistic combos for chromothripsis tumors (AID 1671456); details: UWB1.289 ovarian carcinoma cells, stronger effect = higher value;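 note: cells exposed to compound for four days; 0% = vehicle DMSO and 100% = killing by high DMSO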
# [15] = growth inhibition, single agents and combos, LFS_MB_2R, cell-based, cisplatin combos, synergistic combos for chromothripsis tumors (AID 1671457); details: LFS_MB_2R medulloblastoma cells, stronger effect = higher value;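 note: cells exposed to compound for four days before readout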
# [16] = UWB1.289_BRCA1 ovarian cancer growth, cell-based, BGB or cisplatin combinations (AID 1671459); details: UWB1.289 BRCA1 ovarian carcinoma, drug combinations, stronger effect = higher value
# [17] = drug combination toxicity in non-malignant astrocytes – cell-based, BGB or cisplatin IC20 combos, cytotoxicity control for chromothriptic childhood tumor combination screen (AID 1671460); details: Human astrocytes, viability inhibition, drug combinations, at 0.5 µM, stronger effect = higher value;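 note: cells exposed to compounds for 96 hours before viability readout; 0% = vehicle and 100% = killing control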
# [18] = BT084 cell growth, single and combined drugs, ICGC_MB145, cisplatin and BGB IC40 combos (AID 1671461); details: BT084 medulloblastoma cells, drug combinations, stronger effect = higher value;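 note: cells exposed to drugs for 96 hours; 0% = vehicle DMSO and 100% = high DMSO full killing control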
# [19] = RCMB18 cell growth, single agent and combined, cisplatin and BGB IC40 combos (AID 1671462); details: RCMB18 medulloblastoma cells, stronger effect = higher value;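 note: cells exposed to compound for four days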
# [20] = CRL1545 cell growth, single agent and combined, cisplatin and BGB IC20 combos (AID 1671464); details: CRL1545 osteosarcoma cells, stronger effect = higher value;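 note: cells exposed to compound for 96 hours before readout; 0% = vehicle DMSO and 100% = high DMSO killing control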
# [21] = measured here: combination with cisplatin, at 0.5 µM
# [22] = measured here: combination with cisplatin, at 5 µM
# Sequence of Mitogen-activated protein kinase 7 (Homo sapiens) (Q13164 whole entry, looked up, the tested form may be a part): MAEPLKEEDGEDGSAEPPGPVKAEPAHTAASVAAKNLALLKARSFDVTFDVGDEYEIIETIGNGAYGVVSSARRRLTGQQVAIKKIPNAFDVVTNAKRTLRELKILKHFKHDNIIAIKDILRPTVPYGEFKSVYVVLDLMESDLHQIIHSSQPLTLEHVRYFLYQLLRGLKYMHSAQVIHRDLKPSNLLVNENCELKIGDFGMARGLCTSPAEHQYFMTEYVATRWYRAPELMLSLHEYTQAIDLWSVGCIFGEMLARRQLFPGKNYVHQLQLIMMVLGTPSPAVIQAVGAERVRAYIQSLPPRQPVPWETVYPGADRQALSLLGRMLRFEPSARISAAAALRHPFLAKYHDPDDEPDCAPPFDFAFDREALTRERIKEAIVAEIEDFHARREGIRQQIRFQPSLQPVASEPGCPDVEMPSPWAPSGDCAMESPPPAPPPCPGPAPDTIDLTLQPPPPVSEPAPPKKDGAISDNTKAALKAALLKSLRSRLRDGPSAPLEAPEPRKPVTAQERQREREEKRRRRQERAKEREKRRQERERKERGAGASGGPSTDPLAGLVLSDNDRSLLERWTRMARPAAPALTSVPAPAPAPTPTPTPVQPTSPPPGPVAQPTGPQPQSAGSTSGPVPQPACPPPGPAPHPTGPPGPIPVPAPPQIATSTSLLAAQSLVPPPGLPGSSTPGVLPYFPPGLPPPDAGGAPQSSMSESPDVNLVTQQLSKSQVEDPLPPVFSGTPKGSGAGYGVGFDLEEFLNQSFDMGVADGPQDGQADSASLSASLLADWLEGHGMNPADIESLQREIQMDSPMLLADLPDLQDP
# Sequence of ATP-dependent translocase ABCB1 (Homo sapiens) (P08183 whole entry, looked up, the tested form may be a part): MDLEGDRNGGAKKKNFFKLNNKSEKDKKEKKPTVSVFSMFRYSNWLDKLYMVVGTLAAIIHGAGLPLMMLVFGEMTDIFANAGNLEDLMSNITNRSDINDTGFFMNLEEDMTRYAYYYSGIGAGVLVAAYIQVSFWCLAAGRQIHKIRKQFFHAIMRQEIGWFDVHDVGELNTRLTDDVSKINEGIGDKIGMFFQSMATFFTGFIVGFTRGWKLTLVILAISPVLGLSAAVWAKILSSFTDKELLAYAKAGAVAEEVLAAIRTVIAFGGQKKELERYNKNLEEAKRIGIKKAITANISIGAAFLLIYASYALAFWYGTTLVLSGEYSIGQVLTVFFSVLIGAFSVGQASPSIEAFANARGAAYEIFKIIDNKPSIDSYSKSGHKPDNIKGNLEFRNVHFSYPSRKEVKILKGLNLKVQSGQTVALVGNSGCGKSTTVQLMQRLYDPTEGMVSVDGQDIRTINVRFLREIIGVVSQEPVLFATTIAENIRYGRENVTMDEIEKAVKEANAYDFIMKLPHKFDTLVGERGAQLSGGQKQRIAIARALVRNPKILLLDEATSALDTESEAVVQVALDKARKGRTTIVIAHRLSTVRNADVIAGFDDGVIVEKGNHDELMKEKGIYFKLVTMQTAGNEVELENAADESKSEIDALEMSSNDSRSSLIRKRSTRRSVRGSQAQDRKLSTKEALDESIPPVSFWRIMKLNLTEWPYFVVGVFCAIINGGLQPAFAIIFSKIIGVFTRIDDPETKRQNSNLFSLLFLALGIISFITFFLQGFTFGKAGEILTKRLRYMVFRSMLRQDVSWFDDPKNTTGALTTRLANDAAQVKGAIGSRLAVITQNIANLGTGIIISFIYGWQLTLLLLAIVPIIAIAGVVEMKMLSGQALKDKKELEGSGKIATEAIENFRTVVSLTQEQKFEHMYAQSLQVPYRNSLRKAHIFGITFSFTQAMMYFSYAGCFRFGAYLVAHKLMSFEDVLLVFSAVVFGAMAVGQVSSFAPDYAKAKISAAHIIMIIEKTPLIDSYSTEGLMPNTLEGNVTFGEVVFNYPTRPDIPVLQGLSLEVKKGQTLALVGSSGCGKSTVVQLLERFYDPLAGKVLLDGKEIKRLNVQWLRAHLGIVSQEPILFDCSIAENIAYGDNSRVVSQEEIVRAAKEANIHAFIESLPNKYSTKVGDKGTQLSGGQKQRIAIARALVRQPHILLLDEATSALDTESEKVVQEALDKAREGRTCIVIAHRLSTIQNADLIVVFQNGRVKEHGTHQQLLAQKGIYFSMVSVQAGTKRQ
structure (smiles),measurement,setting,value
CC(=O)c1ccc2c(c1)N(CCCN(C)C)c1ccccc1S2,fluorescence slope change,[1],72% (active)
same,luciferase signal,[2],32 AU (inactive)
same,z-score,[3],-0.995 (inactive)
CC(C)(Oc1ccc(C2CC2(Cl)Cl)cc1)C(=O)O (stereo not given),outcome,[4],inactive
same,outcome,[5],inactive
same,outcome,[6],inactive
same,outcome,[7],inactive
same,outcome,[8],inactive
same,outcome,[9],inactive
same,z-score,[3],0.695 (inactive)
CC(C)Cn1cnc2c(N)nc3ccccc3c21,AC50,[4],18.7 µM (active)
same,AC50,[10],20.9 µM (active)
same,outcome,[5],inactive
same,outcome,[7],inactive
same,outcome,[8],inactive
same,outcome,[9],inactive
same,z-score,[3],0.245 (inactive)
Clc1ccc(C(Cn2ccnc2)OCc2ccsc2Cl)c(Cl)c1 (stereo not given),outcome,[4],inactive
same,luciferase signal,[2],72 AU (inactive)
same,z-score,[3],-1.6 (inactive)
O=C(O)c1cc(=O)[nH]c(=O)[nH]1,outcome,[4],inactive
same,outcome,[10],inactive
same,outcome,[5],inactive
same,outcome,[6],inactive
same,outcome,[7],inactive
same,outcome,[8],inactive
same,outcome,[9],inactive
same,inhibition,[11]; at 0.5 µM,-8.32% (inactive) and -28.4% (inactive)
same,inhibition,"[11]; measured here: combination with BGB IC40, at 0.05 µM",-17.9% and -11.5%
same,inhibition,[11]; [21],16.2% and -37.9%
same,inhibition,[11]; [22],-31% and -23.1%
same,inhibition,[12]; at 0.5 µM,2.38% (inactive) and -59.4% (inactive)
same,inhibition,"[12]; measured here: combination with BGB at IC20, at 0.5 µM",-8.75% and -29.4%
same,inhibition,"[12]; measured here: combination with cisplatin at IC20, at 0.5 µM",11.3% and -77.4%
same,inhibition,[13]; at 0.5 µM,6.65% (inactive) and -10.7% (inactive)
same,inhibition,"[13]; measured here: combo with BGB at IC20, at 0.5 µM",8.02% and -14.5%
same,inhibition,"[13]; measured here: combo with cisplatin at IC20, at 0.5 µM",1.03% and -2.03%
same,inhibition,[14]; at 0.5 µM,9.26% (inactive) and -11.7% (inactive)
same,inhibition,"[14]; measured here: inhibition with BGB combination, at 0.05 µM",1.2% and -34.8%
same,inhibition,"[14]; measured here: inhibition with cisplatin combination, at 0.05 µM",-6.87% and -27.5%
same,inhibition,[15]; at 0.5 µM,8.17% (inactive) and -25% (inactive)
same,inhibition,[15]; [21],-0.428% and -22.3%
same,inhibition,[15]; [22],15.8% and -23.2%
same,inhibition,"[16]; BGB combination, concentration series, at 5 µM",11.8% and -20.6%
same,inhibition,[16]; at 0.5 µM,7.12% (inactive) and -21.5% (inactive)
same,inhibition,"[16]; cisplatin combination, concentration series, at 5 µM",16.5% and -12.9%
same,inhibition,[17],6.1% (inactive) and -13.7% (inactive)
same,inhibition,[17]; measured here: combo with BGB IC20,3.75% and -11.6%
same,inhibition,[17]; measured here: combo with cisplatin IC20,18.5% and -10.3%
same,inhibition,[18]; at 0.5 µM,0.676% (inactive) and -23.4% (inactive)
same,inhibition,"[18]; cisplatin combination, at 0.5 µM",4.02% and -10.6%
same,inhibition,"[18]; cisplatin combination, at 5 µM",-30.1% and 9.58%
same,inhibition,"[18]; measured here: BGB IC40 combination 0.05 uM, at 0.05 µM",29.1% and 10.4%
same,inhibition,"[18]; single agent, at 5 µM",10.6% and -23.7%
same,inhibition,[19]; at 0.5 µM,4.65% (inactive) and -11.2% (inactive)
same,inhibition,"[19]; cisplatin combo, at 5 µM",33.1% and 20.6%
same,inhibition,"[19]; measured here: BGB IC40 combination, at 0.05 µM",20.2% and -17.2%
same,inhibition,[19]; [21],10.8% and 27.7%
same,inhibition,"[19]; single agent, at 5 µM",-13.7% and -20.9%
same,inhibition,[20]; at 0.5 µM,-2.03% (inactive) and 7.29% (inactive)
same,inhibition,"[20]; measured here: with BGB IC20 combination, at 0.5 µM",-9.08% and 1.78%
same,inhibition,"[20]; measured here: with cisplatin IC20 combination, at 0.5 µM",1.49% and 10%
same,inhibition,"[20]; single agent, at 0.05 µM",0.986% and -9.64%
same,inhibition,"[20]; single agent, at 5 µM",-15.6% and -9.76%
Cc1nc(Nc2ncc(C(=O)Nc3c(C)cccc3Cl)s2)cc(N2CCN(CCO)CC2)n1,AC50,[4],16.6 µM (active)
same,AC50,[10],16.6 µM (active)
same,AC50,[5],14.8 µM (active)
same,AC50,[6],14.8 µM (active)
same,outcome,[7],inactive
same,AC50,[8],7.42 µM (active)
O=C(Oc1cccc2cccnc12)c1ccccc1,luciferase signal,[2],44 AU (inactive)
CC[N+](CC)(CC(=O)Nc1c(C)cccc1C)Cc1ccccc1,luciferase signal,[2],36 AU (inactive)
OC1(c2ccc(Cl)c(C(F)(F)F)c2)CCN(CCCC(c2ccc(F)cc2)c2ccc(F)cc2)CC1,luciferase signal,[2],60 AU (inactive)
O=C(Oc1ccccc1C(=O)O)c1ccccc1O,luciferase signal,[2],64 AU (inactive)
C[C@@H](O)[C@H]1C(=O)N2C(C(=O)O)=C(SCCN=CN)C[C@H]12,z-score,[3],-0.195 (inactive) and 0.375 (inactive)
CCCCOc1cc(C(=O)OCCN(CC)CC)ccc1N,z-score,[3],0.26 (inactive)
CC(C)(C)C(=O)C(Oc1ccc(Cl)cc1)n1ccnc1 (stereo not given),z-score,[3],-0.18 (inactive)
CCOc1ccc2nc(S(N)(=O)=O)sc2c1,luciferase signal,[2],40 AU (inactive)
CNCCc1ccccn1,fluorescence slope change,[1],28.1% (inactive)
same,luciferase signal,[2],64 AU (inactive)
N=C(N)N1CCc2ccccc2C1,z-score,[3],0.125 (inactive)
COc1cc(C(=O)N2CCOCC2)cc(OC)c1OC,luciferase signal,[2],48 AU (inactive)
CCOc1nc2cccc(C(=O)O)c2n1Cc1ccc(-c2ccccc2-c2nn[nH]n2)cc1,z-score,[3],0.64 (inactive)
CN(C(=O)C(Cl)Cl)c1ccc(OC(=O)c2ccco2)cc1,luciferase signal,[2],44 AU (inactive)
CN1C(=O)OC(C)(C)C1=O,fluorescence slope change,[1],1.5% (inactive)
